# How the values were obtained:
# [1] = biological target: NR5A2 wild type;histone octamer (Homo sapiens;, UniProt O00482;C0HKE1;Q6ZWY9;P84244;P62806 1-541;2-130;2-126;2-136;2-103, |); assay: SeEN-seq (EMSA of nucleosome library followed by sequencing); 0.8 uM human NR5A2; 20 mM Tris-HCl pH 7.5, 120 mM NaCl, 1 mM MgCl2, 10 uM ZnCl2, 1 mM DTT, 100 ug/ml BSA, room temperature, 30 min; 0.1 uM nucleosome library; high values mean tight binding
# [2] = biological target: mouse Nr5a2 wild type;histone octamer (Mus musculus;, UniProt P45448;C0HKE1;Q6ZWY9;P84244;P62806 1-560;2-130;2-126;2-136;2-103, |); assay: SeEN-seq (EMSA of nucleosome library followed by sequencing); 1.2 uM mouse Nr5a2; 20 mM Tris-HCl pH 7.5, 120 mM NaCl, 1 mM MgCl2, 10 uM ZnCl2, 1 mM DTT, 100 ug/ml BSA, room temperature, 30 min; 0.1 uM nucleosome library; high values mean tight binding
Binder,binding signal [1],binding signal [2]
"53 (nucleosome, reconstituted with mouse histones H2A, H2B, H3.3 and H4) DNA 1: ATCCTGGAGAATCCCGGTGCCGAGGCCGCTCAATTGGTCGTAGACAGCTCTAGCATCAAGGCCACGCACGTACGCGCTGTCCCCCGCGTTTTAACCGCCAAGGGGATTACTCCCTAGTCTCCAGGCACGTGTCAGATATATACATCCTGTGAT DNA 2: ATCACAGGATGTATATATCTGACACGTGCCTGGAGACTAGGGAGTAATCCCCTTGGCGGTTAAAACGCGGGGGACAGCGCGTACGTGCGTGGCCTTGATGCTAGAGCTGTCTACGACCAATTGAGCGGCCTCGGCACCGGGATTCTCCAGGAT","1.03 log2 enrichment (bound/unbound, relative to Widom 601)","1.17 log2 enrichment (bound/unbound, relative to Widom 601)"
"54 (nucleosome, reconstituted with mouse histones H2A, H2B, H3.3 and H4) DNA 1: ATCCTGGAGAATCCCGGTGCCGAGGCCGCTCAATTGGTCGTAGACAGCTCTAGCACTCAAGGCCAGCACGTACGCGCTGTCCCCCGCGTTTTAACCGCCAAGGGGATTACTCCCTAGTCTCCAGGCACGTGTCAGATATATACATCCTGTGAT DNA 2: ATCACAGGATGTATATATCTGACACGTGCCTGGAGACTAGGGAGTAATCCCCTTGGCGGTTAAAACGCGGGGGACAGCGCGTACGTGCTGGCCTTGAGTGCTAGAGCTGTCTACGACCAATTGAGCGGCCTCGGCACCGGGATTCTCCAGGAT","0.993 log2 enrichment (bound/unbound, relative to Widom 601)","1 log2 enrichment (bound/unbound, relative to Widom 601)"
"56 (nucleosome, reconstituted with mouse histones H2A, H2B, H3.3 and H4) DNA 1: ATCCTGGAGAATCCCGGTGCCGAGGCCGCTCAATTGGTCGTAGACAGCTCTAGCACCGTCAAGGCCAACGTACGCGCTGTCCCCCGCGTTTTAACCGCCAAGGGGATTACTCCCTAGTCTCCAGGCACGTGTCAGATATATACATCCTGTGAT DNA 2: ATCACAGGATGTATATATCTGACACGTGCCTGGAGACTAGGGAGTAATCCCCTTGGCGGTTAAAACGCGGGGGACAGCGCGTACGTTGGCCTTGACGGTGCTAGAGCTGTCTACGACCAATTGAGCGGCCTCGGCACCGGGATTCTCCAGGAT","0.684 log2 enrichment (bound/unbound, relative to Widom 601)","0.45 log2 enrichment (bound/unbound, relative to Widom 601)"
"55 (nucleosome, reconstituted with mouse histones H2A, H2B, H3.3 and H4) DNA 1: ATCCTGGAGAATCCCGGTGCCGAGGCCGCTCAATTGGTCGTAGACAGCTCTAGCACCTCAAGGCCACACGTACGCGCTGTCCCCCGCGTTTTAACCGCCAAGGGGATTACTCCCTAGTCTCCAGGCACGTGTCAGATATATACATCCTGTGAT DNA 2: ATCACAGGATGTATATATCTGACACGTGCCTGGAGACTAGGGAGTAATCCCCTTGGCGGTTAAAACGCGGGGGACAGCGCGTACGTGTGGCCTTGAGGTGCTAGAGCTGTCTACGACCAATTGAGCGGCCTCGGCACCGGGATTCTCCAGGAT","1.2 log2 enrichment (bound/unbound, relative to Widom 601)","0.957 log2 enrichment (bound/unbound, relative to Widom 601)"
"46 (nucleosome, reconstituted with mouse histones H2A, H2B, H3.3 and H4) DNA 1: ATCCTGGAGAATCCCGGTGCCGAGGCCGCTCAATTGGTCGTAGACAGCTCAAGGCCAGCTTAAACGCACGTACGCGCTGTCCCCCGCGTTTTAACCGCCAAGGGGATTACTCCCTAGTCTCCAGGCACGTGTCAGATATATACATCCTGTGAT DNA 2: ATCACAGGATGTATATATCTGACACGTGCCTGGAGACTAGGGAGTAATCCCCTTGGCGGTTAAAACGCGGGGGACAGCGCGTACGTGCGTTTAAGCTGGCCTTGAGCTGTCTACGACCAATTGAGCGGCCTCGGCACCGGGATTCTCCAGGAT","0.748 log2 enrichment (bound/unbound, relative to Widom 601)","0.651 log2 enrichment (bound/unbound, relative to Widom 601)"
"59 (nucleosome, reconstituted with mouse histones H2A, H2B, H3.3 and H4) DNA 1: ATCCTGGAGAATCCCGGTGCCGAGGCCGCTCAATTGGTCGTAGACAGCTCTAGCACCGCTTTCAAGGCCATACGCGCTGTCCCCCGCGTTTTAACCGCCAAGGGGATTACTCCCTAGTCTCCAGGCACGTGTCAGATATATACATCCTGTGAT DNA 2: ATCACAGGATGTATATATCTGACACGTGCCTGGAGACTAGGGAGTAATCCCCTTGGCGGTTAAAACGCGGGGGACAGCGCGTATGGCCTTGAAAGCGGTGCTAGAGCTGTCTACGACCAATTGAGCGGCCTCGGCACCGGGATTCTCCAGGAT","0.92 log2 enrichment (bound/unbound, relative to Widom 601)","0.823 log2 enrichment (bound/unbound, relative to Widom 601)"
"51 (nucleosome, reconstituted with mouse histones H2A, H2B, H3.3 and H4) DNA 1: ATCCTGGAGAATCCCGGTGCCGAGGCCGCTCAATTGGTCGTAGACAGCTCTAGTCAAGGCCAAACGCACGTACGCGCTGTCCCCCGCGTTTTAACCGCCAAGGGGATTACTCCCTAGTCTCCAGGCACGTGTCAGATATATACATCCTGTGAT DNA 2: ATCACAGGATGTATATATCTGACACGTGCCTGGAGACTAGGGAGTAATCCCCTTGGCGGTTAAAACGCGGGGGACAGCGCGTACGTGCGTTTGGCCTTGACTAGAGCTGTCTACGACCAATTGAGCGGCCTCGGCACCGGGATTCTCCAGGAT","0.595 log2 enrichment (bound/unbound, relative to Widom 601)","0.567 log2 enrichment (bound/unbound, relative to Widom 601)"

# — article PMC11102866, “Nucleosome-bound NR5A2 structure reveals pioneer factor mechanism by DNA minor groove anchor competition”
